Among all 310,000 compounds or so, about 2,200 (0.71%) showed an effect of 50% or more. Effects have a minus sign here. For the sample, strong results were picked, then their nearest neighbours and some compounds at random.
Target: human ether-à-go-go-related gene (hERG) potassium channel (human, UniProt Q12809)
Experiment: primary screen, population patch clamp on CHO cells stably expressing hERG; higher = less effect of the substance

human ether-à-go-go-related gene (hERG) potassium channel, sequence (Q12809 whole entry, looked up): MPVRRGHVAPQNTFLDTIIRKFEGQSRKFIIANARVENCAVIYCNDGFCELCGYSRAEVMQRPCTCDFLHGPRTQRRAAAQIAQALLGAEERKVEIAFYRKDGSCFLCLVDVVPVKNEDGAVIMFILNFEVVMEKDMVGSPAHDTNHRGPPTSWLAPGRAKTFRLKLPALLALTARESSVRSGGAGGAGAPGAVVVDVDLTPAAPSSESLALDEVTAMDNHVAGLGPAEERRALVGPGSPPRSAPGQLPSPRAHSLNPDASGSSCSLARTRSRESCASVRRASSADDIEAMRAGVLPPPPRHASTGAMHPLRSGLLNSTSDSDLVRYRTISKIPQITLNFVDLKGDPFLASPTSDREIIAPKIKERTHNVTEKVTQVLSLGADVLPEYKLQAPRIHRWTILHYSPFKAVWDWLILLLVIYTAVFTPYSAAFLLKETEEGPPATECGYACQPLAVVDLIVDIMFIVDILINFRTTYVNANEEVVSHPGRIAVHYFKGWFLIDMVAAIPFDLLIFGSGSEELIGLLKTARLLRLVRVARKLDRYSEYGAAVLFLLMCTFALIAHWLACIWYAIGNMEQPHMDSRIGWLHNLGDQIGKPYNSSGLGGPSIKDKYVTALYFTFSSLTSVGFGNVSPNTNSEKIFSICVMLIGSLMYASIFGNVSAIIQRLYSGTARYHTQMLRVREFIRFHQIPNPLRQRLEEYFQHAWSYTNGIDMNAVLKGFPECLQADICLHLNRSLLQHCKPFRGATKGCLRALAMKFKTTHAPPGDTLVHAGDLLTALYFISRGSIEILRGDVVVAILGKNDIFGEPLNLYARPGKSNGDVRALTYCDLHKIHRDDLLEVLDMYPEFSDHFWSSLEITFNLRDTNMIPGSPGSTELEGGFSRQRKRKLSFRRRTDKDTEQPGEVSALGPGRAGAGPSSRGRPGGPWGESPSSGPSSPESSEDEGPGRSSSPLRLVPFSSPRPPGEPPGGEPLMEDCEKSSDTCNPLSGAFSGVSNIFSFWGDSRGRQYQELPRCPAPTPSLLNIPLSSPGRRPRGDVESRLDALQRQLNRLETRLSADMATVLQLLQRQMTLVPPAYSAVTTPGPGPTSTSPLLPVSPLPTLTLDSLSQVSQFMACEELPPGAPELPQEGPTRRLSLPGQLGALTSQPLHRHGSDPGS

Structure (SMILES)	hERG current change (%, negative = inhibition) at 1uM
CCCN(C(=O)CSc1nnc2ccccn12)C1CCS(=O)(=O)C1 (stereo not shown)	10.4%
COc1ccccc1NC(=O)COC(=O)/C=C/c1ccc2c(c1)OCO2	9.01%
Cc1ccc(Cn2c(SCCN3CCOCC3)nc3c2c(=O)n(C)c(=O)n3C)cc1	-6.9%
Cc1ccc(C(=O)N/C(=C/c2cccs2)C(=O)NCCCn2ccnc2)cc1	-50%
COc1ccc(-c2[nH]ncc2CN2CCC(OCc3ccccn3)CC2)c(F)c1	2.13%
COc1cccc(CC2(CO)CCCN(Cc3ccc(OC)c(C)c3OC)C2)c1 (stereo not shown)	-80.2%
OCCC1CN(C2CCC2)CCN1Cc1ccc(F)c(F)c1 (stereo not shown)	12.1%
COc1ccc(-n2c(CNC(=O)COc3ccc(Cl)cc3)n[nH]c2=S)cc1	16.9%
Cl.NS(=O)(=O)c1ccc(CCNCc2ccccc2OCc2ccc(F)cc2)cc1	-21.5%
CCOC(=O)CNc1c(-c2ccc(O)cc2)nc2ccc(Cl)cn12.Cl	-13.3%
Cc1ccc(C)c(-n2c(-c3cccnc3)n[nH]c2=S)c1	18.2%
C[C@]12CCC3C(CCC4=C/C(=N/OCC(=O)NC(CCC(=O)O)C(=O)O)CC[C@@]43C)C1CCC2O (stereo partly shown)	10.5%
COc1ccc(NC(=O)CN2CCCC2)cc1	14.6%
Cc1cc(C)c(S(=O)(=O)Cc2ccc(Cl)cc2)c(=O)[nH]1	9.42%
COc1ccccc1CNS(=O)(=O)c1ccc(-n2cccn2)cc1	13.3%
COc1ccc(NC(=O)C(c2ccccc2)N(C)C(=O)c2ccc(=O)[nH]c2)cc1 (stereo not shown)	16.6%
CCn1nc(C)c(CN2CCC(C(=O)Nc3cccc(-c4cccc(F)c4)c3)CC2)c1C	-6.47%
CCC(=O)c1ccccc1OCCN1CCN(Cc2ccccc2)CC1.O=C(O)C(=O)O	-21.9%
Cc1ccc2nc(N3CCN(C(=O)c4ccco4)CC3)sc2c1	-7.42%
Cn1c(CSCc2ccc(Cl)c(Cl)c2)nnc1SCC(=O)Nc1nccs1	2.81%
COc1ccc(OCC(=O)N/N=C(\C)CC(=O)Nc2ccc(OC)cc2[N+](=O)[O-])cc1	-61.8%
O=C(c1ccc2c(=O)n(CC3CCCO3)c(=S)[nH]c2c1)N1CCN(c2ccccc2)CC1 (stereo not shown)	3.81%
COc1cccc(NC(=S)NNC(=O)Cn2nc(C(F)(F)F)cc2C)c1	9.84%
CCCN1CCN(c2nc(-c3cccs3)nc3ccccc23)CC1	-16.1%
CCCN(c1ccc(OCC)cc1)S(=O)(=O)c1ccc2c(c1)CCN2C(=O)CCC(=O)O	12.5%
Cc1cc(NC(=O)CCC(=O)NNC(=O)c2ccc(C(C)(C)C)cc2)no1	6.49%

Structure (SMILES)	hERG current change (%, negative = inhibition) at 1uM
O=C(c1cc2ccccc2oc1=O)N1CCN(CCc2ccccc2)CC1	-60.4%
COc1cc2oc3ccccc3c2cc1N(CC(=O)N(C)C)S(=O)(=O)c1ccccc1	0.641%
CSc1ccc(/C=C(\NC(=O)c2ccccc2)C(=O)NCCN2CCOCC2)cc1	-44.3%
CCOc1ccccc1OCCN1CCC(Cc2ccccc2)CC1.O=C(O)C(=O)O	-53.7%
CCc1ccc(C(=O)NNc2cc(Cl)ccc2Cl)cc1	12.5%
CCN(CC)Cc1cc(NC2=NS(=O)(=O)c3ccccc32)ccc1OC(=O)C(C)C.Cl	5.53%
CCn1cc(C2=NC(CCSC)CO2)c2ccccc21 (stereo not shown)	12%
CCOC(=O)CON1C(=O)C(C)(C)N(OCC(=O)OCC)C(=O)C1(C)C	15.7%
O=S(=O)(c1ccccc1)N(CC(O)CN1CCCC1)c1ccccc1 (stereo not shown)	3.65%
Cc1ccc2c(c1)CCCN2C(=O)c1ccncc1	8.11%
O=C(NCc1ccc(Cl)cc1Cl)C(=O)N1CCCCC1	7%
O=C(c1nn(Cc2ccccc2)c(=O)c2ccccc12)N1CCN(c2ccccn2)CC1	-14.5%
CCN(CC)CCN(Cc1cc2cc(C)ccc2[nH]c1=O)C(=O)Nc1ccccc1OC	-22.2%
C[C@@H](CN1CCC(Cc2ccccc2)CC1)[C@@H](O)c1ccc(O)cc1.Cl	-60.5%
O=C1N(Cc2cccc(Cl)c2)C[C@@H]2C[C@@H](c3cccn3-c3ccccn3)N3CCC[C@@]123	-56.9%
Cc1cc(NC(=O)NCc2ccccc2)c(=O)n(Cc2ccccc2F)c1	7.05%
CN(Cc1cccc(-n2cccn2)c1)Cc1cn(C)nc1-c1ccccc1F	16.7%
Cc1ccc(CC(=O)NC2CCN(Cc3ccccc3)CC2)cc1	7.9%
O=C(Nc1ccccc1C(=O)N1CCCCC1)c1ccc(Cl)cc1Cl	-79.6%
O=P(O)(CCc1ccccc1)C(O)c1ccccc1 (stereo not shown)	5.09%
Cc1oc(-c2ccc(Cl)cc2)nc1CN1CCCC(C(=O)N2CCN(C(=O)c3ccco3)CC2)C1 (stereo not shown)	-75.1%
Fc1cccc(Cc2noc(CN3CCSCC3)n2)c1	17.3%
CCCN1CCN(c2ccc([N+](=O)[O-])cc2C#N)CC1	-57.8%
O=C1c2ccccc2C(=O)N1CCn1ccnc1	17.7%
COc1ccc(/C=C/c2cc(C(F)(F)F)on2)cc1	17.5%
Cc1c(C(=O)N2CCN(C(=O)c3ccccc3)CC2)oc2ccc(F)cc12	-5.86%
